Results reported in PubChem BioAssay AID1159580 (chemical genetic matrix, 2015).
Several values for one entry are separate records, joined by “and”; a condition that tells them apart may be missing. Equal entries are not always repeated. Among all 5,500 compounds or so, about 2,000 (36%) were called active. About 18% were inconclusive and are not listed. Cut-off read from the data, not from the text of the source: active = normalized growth mostly below about 0.91 (no sharp cut-off); inconclusive = no clear call, values can overlap the other calls; inactive = mostly above about 0.92. The list shows a part of the results.

Experiment: chemical genetic growth profiling, strain panel (AID 1159580);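 note: tested at 20 µM; growth read once vehicle control cultures reached saturation at 30 °C; 1 = growth at the plate median or of vehicle wells; lower values mean less growth of the strain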
Settings: S. cerevisiae deletion strains, growth OD

Measured: normalized growth

COc1ccc(C[C@H](N)C(=O)N[C@@H]2[C@@H](CO)OC(n3cnc4c(N(C)C)ncnc43)[C@@H]2O)cc1 (stereo partly specified)
inactive: locus YAL013W, strain DEP1, active compounds read low 1.01 | locus YAL021C, strain ccr4, active compounds read low 0.977 | locus YAL026C, strain drs2, active compounds read low 0.996 | locus YAL030W, strain snc1, active compounds read low 0.996 | locus YBL061C, strain skt5, active compounds read low 0.996 | locus YBR009C, strain hhf1, active compounds read low 0.988 | locus YBR021W, strain FUR4, active compounds read low 1 | locus YBR023C, strain chs3, active compounds read low 0.986 | locus YBR171W, strain sec66, active compounds read low 0.976 | locus YBR229C, strain ROT2, active compounds read low 1.01 | locus YBR231C, strain swc5, active compounds read low 0.994 | locus YBR279W, strain paf1, active compounds read low 0.992 | locus YCL011C, strain gbp2, active compounds read low 1 | locus YCL016C, strain dcc1, active compounds read low 1.01 | locus YCL029C, strain bik1, active compounds read low 1.02 | locus YCL069W, strain vba3, active compounds read low 0.992 | locus YCR088W, strain abp1, active compounds read low 0.992 | locus YDL005C, strain med2, active compounds read low 0.995 | locus YDL035C, strain GPR1, active compounds read low 1 | locus YDL040C, strain nat1, active compounds read low 1.01 | locus YDL074C, strain BRE1, active compounds read low 0.988 | locus YDL101C, strain DUN1, active compounds read low 1.01 | locus YDL134C, strain PPH21, active compounds read low 1 | locus YDL185W, strain tfp1, active compounds read low 1.02 | locus YDL192W, strain arf1, active compounds read low 1.02 | locus YDR001C, strain nth1, active compounds read low 0.982 | locus YDR069C, strain doa4, active compounds read low 0.981 | locus YDR101C, strain arx1, active compounds read low 1.02 | locus YDR137W, strain rgp1, active compounds read low 1.01 | locus YDR150W, strain NUM1, active compounds read low 1 | locus YDR159W, strain sac3, active compounds read low 0.981 | locus YDR162C, strain NBP2, active compounds read low 1.02 | locus YDR195W, strain ref2 0.969 | locus YDR297W, strain sur2, active compounds read low 0.996 | locus YDR318W, strain mcm21, active compounds read low 1.02 | locus YDR334W, strain swr1, active compounds read low 0.977 | locus YDR335W, strain msn5, active compounds read low 0.985 | locus YDR388W, active compounds read low 1.02 | locus YDR392W, strain spt3, active compounds read low 1.01 | locus YDR502C, strain sam2, active compounds read low 1 | locus YEL003W, strain gim4, active compounds read low 0.999 | locus YEL037C, strain rad23, active compounds read low 1 | locus YEL061C, strain CIN8 (second series), active compounds read low 0.99 | locus YEL061C, strain CIN8, active compounds read low 1 | locus YER015W, strain faa2, active compounds read low 0.991 | locus YER016W, strain bim1, active compounds read low 1.01 | locus YER110C, active compounds read low 1.02 | locus YER111C, strain swi4, active compounds read low 0.977 | locus YER155C, strain BEM2 (second series), active compounds read low 1.03 | locus YER155C, strain BEM2, active compounds read low 1 | locus YER167W, strain BCK2, active compounds read low 1.02 | locus YFR010W, strain ubp6, active compounds read low 0.995 | locus YGL078C, strain dbp3, active compounds read low 1.02 | locus YGL086W, strain mad1, active compounds read low 1.02 | locus YGL167C, strain pmr1, active compounds read low 1.01 | locus YGL173C, strain kem1, active compounds read low 0.988 | locus YGL227W, strain vid30, active compounds read low 0.992 | locus YGL240W, strain doc1, active compounds read low 0.987 | locus YGL248W, strain PDE1, active compounds read low 1.01 | locus YGL253W, strain hxk2, active compounds read low 0.981 | locus YGR078C, strain PAC10, active compounds read low 0.99 | locus YGR135W, strain pre9, active compounds read low 1 | locus YGR229C, strain SMI1, active compounds read low 0.996 | locus YGR252W, strain gcn5, active compounds read low 1.06 | locus YHR013C, strain ard1, active compounds read low 0.983 | locus YHR027C, strain rpn1, active compounds read low 0.991 | locus YHR030C, strain SLT2, active compounds read low 1.01 | locus YHR079C, strain IRE1 (second series), active compounds read low 1.02 | locus YHR079C, strain IRE1, active compounds read low 0.98 | locus YHR094C, strain hxt1, active compounds read low 1.02 | locus YHR129C, strain ARP1, active compounds read low 1.01 | locus YHR142W, strain chs7, active compounds read low 1 | locus YHR200W, strain rpn10, active compounds read low 1.03 | locus YIL066C, strain RNR3, active compounds read low 1.02 | locus YIL073C, strain SPO22, active compounds read low 1.06 | locus YIL125W, strain kgd1, active compounds read low 1.01 | locus YIR030C, strain dcg1, active compounds read low 1.02 | locus YJL092W, strain hpr5, active compounds read low 0.988 | locus YJL095W, strain BCK1 (second series), active compounds read low 1 | locus YJL095W, strain BCK1, active compounds read low 0.997 and 0.996 | locus YJL115W, strain asf1, active compounds read low 0.984 | locus YJL129C, strain trk1, active compounds read low 0.987 | locus YJL134W, strain LCB3, active compounds read low 1 | locus YJL154C, strain vps35, active compounds read low 0.996 | locus YJL164C, strain tpk1, active compounds read low 1.01 | locus YJL166W, strain qcr8, active compounds read low 0.979 | locus YJL168C, strain set2, active compounds read low 1.01 | locus YJL187C, strain SWE1 (second series), active compounds read low 1.01 | locus YJL187C, strain SWE1, active compounds read low 0.998 | locus YJR043C, strain POL32, active compounds read low 0.995 | locus YJR066W, strain TOR1, active compounds read low 0.937
